Only some compounds are listed: those with a hit (about 3.1% of all), similar ones and a draw of the others.
KKLEB tox – reduces viability of KKLEB cystic fibrosis airway cells | KKLEB CF airway cells viability, ATPlite luminescence, overnight; stronger effect = lower value; cells stimulated with P. aeruginosa culture filtrate | activity change (cytotoxicity), % at 5 µM | 360,000 compounds, 0.36% hits | AID 602141;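 active = corrected activity change at or below -50% at 5 µM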
Peg3 prom inh-1 – reduces Peg3 promoter-driven luciferase expression in HeLa | HeLa PEG-Prom luciferase reporter, luminescence, overnight | inhibition, % at 20 µM | 360,000 compounds, 1.7% hits;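 active = inhibition of at least 50% at 20 µM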
C8 TRAIL sens – caspase-8 TRAIL sensitization. NB7+C8 cells + TRAIL, ATPlite viability luminescence. inhibition (viability loss, TRAIL sensitization), % at 10 µM. 360,000 compounds, 1% hits;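 active = compounds causing at least 50% loss of cell viability in the single-dose screen, relative to plate controls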
HIF-2a block – blocks HIF-2a reporter activity | 786-0 RCC cells HIF-2a reporter, luciferase luminescence, overnight | inhibition, % at 18.8 µM | 360,000 compounds, 0.72% hits | AID 624352;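 active = inhibition of the luminescence signal of 40% or more relative to plate controls, in a single-dose primary screen at 18.75 µM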
CF NFkB inh – cystic fibrosis NF-kB activation inhibition; KKLEB NF-kB-GFP reporter, PAF-induced, GFP fluorescence overnight; inhibition, % at 5 µM; 360,000 compounds, 0.86% hits;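 active = at least 50% inhibition at 5 µM, scaled per plate between neutral and stimulator controls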;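 note: PAF is a Pseudomonas aeruginosa culture filtrate used as stimulus; plate controls were PAF-stimulated DMSO wells for no effect and unstimulated DMSO wells for full effect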
PPC-1+TRAIL kill – kills PPC-1 cancer cells in the presence of TRAIL | PPC-1 cells + TRAIL, ATPLite viability luminescence | cell killing (% activity), % at 4 µM or 5 µM | 220,000 compounds, 0.41% hits | AID 1443;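 active = cell killing above 50% in the first pass at 4 µM, then a duplicate retest at 5 µM averaging 50% or more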;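 note: plate controls were cells with TRAIL plus DMSO for no effect and medium-only wells lacking cells for full effect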
Peg3 prom inh-2 – Peg3 promoter inhibition confirmation | shares compounds with Peg3 prom inh-1 | HeLa PEG-Prom luciferase reporter, luminescence, overnight | inhibition, % at 20 µM | 1,300 compounds, 84% hits | AID 602417;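 active = at 20 µM dose, 40% or more inhibition averaged across four replicates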
Active calls of the source: *; . = not tested or not shown.

SMILES	KKLEB tox	Peg3 prom inh-1	C8 TRAIL sens	HIF-2a block	CF NFkB inh	PPC-1+TRAIL kill	Peg3 prom inh-2
CN1C(C(=O)NCc2cccc(C(F)(F)F)c2)CC2Cn3c(nc4cc(Cl)c(Cl)cc43)C21 (configuration not stated)	11.1	0.1	5.6	9.1	-10.0	6.9	.
CC(=NNC(=S)N1CCN(C2CCCCCC2)CC1)c1ccccn1	-2.3	102.2*	24.7	-17.3	5.7	.	98.5*
Cc1ccc(-c2nc(C(Cl)Cl)c3ccccc3n2)cc1	-24.9	111.1*	30.8	-86.3	15.8	13.8	99.3*
Cc1ccc2sc(N(CCCN(C)C)C(=O)c3ccc(S(=O)(=O)N(C)C4CCCCC4)cc3)nc2c1C	-16.6	104.1*	46.9	-11.3	35.9	.	100.5*
CN(C)CCCN(C(=O)c1ccco1)c1nc2ccc(Cl)cc2s1	-10.0	-61.2	-1.2	-55.0	8.9	9.1	.
O=C(CCCN1C(=O)/C(=C/c2ccccc2Cl)SC1=S)NNC(=O)c1ccc(Cl)cc1	-8.9	63.8*	12.1	73.3*	4.1	3.6	44.7*
CCN(CC(=O)Nc1c(F)cccc1F)C(=O)C1CCN(S(=O)(=O)c2ccccc2C(=O)OC)CC1	19.4	6.5	-0.8	-6.1	-7.4	.	.
COc1ccc(NC(=O)c2cc3c(CO)cnc(C)c3oc2=Nc2cccc(C)c2)c(OC)c1	-1.0	89.5*	-10.7	4.0	7.5	.	24.8
Cc1cc(C2=NNC(=NC3CC3)SC2)c(C)n1-c1ccccc1F	-57.7*	104.1*	94.5*	89.0*	-16.0	63.9*	98.4*
Cc1c(O)cnc2nn(-c3ccccc3)c(=N)n12	-20.8	-5.2	0.7	-12.5	-35.6	.	.
O=C(c1cc(-c2ccccn2)nc2ccc(Cl)cc12)N1CCN(CCc2ccccc2)CC1	-17.6	51.1*	-22.9	16.5	4.1	23.7	35.6
Cc1ccc(C(=O)O)cc1N1C(=O)c2cccc3c([N+](=O)[O-])ccc(c23)C1=O	20.1	2.2	17.2	7.0	-27.0	.	.
C=CCn1nc(C(=O)N2CCOCC2)cc1-c1sc(NC(=O)c2ccccc2)nc1C	-3.0	11.7	2.6	5.6	3.1	.	.
O=C(O)c1ccc(CN2C(=O)c3cccc4c([N+](=O)[O-])ccc(c34)C2=O)cc1	13.1	103.3*	57.7*	-9.2	15.2	.	90.1*
O=C(CCN1C(=O)/C(=C/c2ccccc2Cl)SC1=S)Nc1ccccn1	-5.8	-47.1	-12.3	-0.6	-11.9	.	.
O=C(Nc1ccc(OCC(=O)N2CCOCC2)cc1)Nc1cccc(Cl)c1	-10.6	-52.5	-0.6	-32.1	32.4	15.8	.
O=C1/C(=C\c2cccc(O)c2O)SC(=S)N1Cc1ccccc1	1.6	65.8*	52.2*	2.5	-17.8	.	61.5*
CN(C)CCCN(C(=O)CCc1ccccc1)c1nc2ccc(F)cc2s1	5.4	-2.2	0.6	-3.0	2.7	23.0	.
COc1ccc(S(=O)(=O)N2c3ccccc3OCC2c2ccccc2)cc1 (configuration not stated)	-12.6	50.1*	11.2	29.4	11.6	6.3	45.7*
Cc1ccc(N2CC(C(=O)Nc3nccs3)CC2=O)cc1Cl (configuration not stated)	-31.6	89.7*	31.1	-64.6	45.0	5.1	94.2*
O=C(/C=C/[C@H]1O[C@@H](n2cnc3c(NC(=O)c4ccccc4)ncnc32)[C@H](O)[C@@H]1O)N[C@@H](CO)Cc1c[nH]c2ccccc12	4.9	14.0	0.1	9.4	-17.8	.	.
CN(C)CC1CCC/C(=C\c2ccc(OC(=O)/C=C/c3ccccc3)cc2)C1=O (configuration not stated)	-1.1	100.9*	22.4	-10.8	-5.4	.	99.7*
Cc1ccc(NC(=O)c2nc[nH]c2C(=O)NCCCCNC(=O)c2[nH]cnc2C(=O)Nc2ccc(C)cc2)cc1	-82.7*	74.3*	38.6	-4.3	85.5*	.	43.4*
CC(O/N=C(\N)c1ccccc1)C(=O)Nc1cccc(C(F)(F)F)c1 (configuration not stated)	-20.2	7.6	1.9	-0.1	6.8	.	.
CCCOc1ccc(Cc2c(O)nc(SC)[nH]c2=O)cc1	13.2	5.0	-7.1	6.8	7.0	.	.
SMILES	KKLEB tox	Peg3 prom inh-1	C8 TRAIL sens	HIF-2a block	CF NFkB inh	PPC-1+TRAIL kill	Peg3 prom inh-2
CC(=O)Nc1cccc(NC(=O)CS(=O)(=O)c2cn(CC(=O)N(C(C)C)C(C)C)c3ccccc23)c1	-19.7	-2.2	-5.8	9.0	-4.9	.	.
CS(=O)(=O)c1nc(S(=O)(=O)c2ccc(Cl)cc2)c(NCCCN2CCCC2=O)s1	7.9	11.4	-16.8	1.2	8.0	.	.
O=C(Nc1nc2cc3c(cc2s1)OCCO3)c1ccco1	-37.0	66.4*	88.3*	71.3*	-1.4	.	61.7*
O=C(c1ccccc1)N(C(=O)c1ccccc1)c1ncnc2c1C(c1ccccc1)c1c(ccc3ccccc13)O2 (configuration not stated)	-4.5	77.9*	6.8	21.0	55.8*	.	77.1*
CCCOC(=O)c1cccc(Nc2nc(-c3cccnc3)nc3ccccc23)c1	-22.1	96.2*	2.9	21.0	0.0	11.4	94.8*
CN(C)CC1CCC/C(=C\c2ccc(OC(=O)c3ccc(Cl)cc3)cc2)C1=O (configuration not stated)	-7.9	105.2*	36.1	16.5	-18.2	.	100.1*
OC1C2COC(O2)C2OC(c3ccccc3)OC12 (configuration not stated)	-5.5	-4.8	6.2	-9.0	6.1	.	.
COc1ccc(NS(=O)(=O)c2ccc3ccccc3c2)c2ncccc12	5.4	51.0*	18.6	23.9	51.1*	.	51.6*
CCc1ccc(/C=C2\SC(=S)N(CCCC(=O)NC3=NCCS3)C2=O)cc1	-18.0	72.3*	43.2	82.8*	5.4	.	70.5*
Cc1cc(C)c(CN2CCN(C(=O)Cn3cnc4c(OCc5ccccc5)ncnc43)CC2)c(C)c1	-6.6	24.5	9.7	-15.1	19.8	.	.
CS(=O)(=O)c1sc(C#N)c2c1C(=O)CC(c1ccccc1)C2 (configuration not stated)	-38.2	98.2*	73.5*	95.3*	81.4*	4.1	96.6*
CCOC(=O)C1=C(CC)Nc2ccccc2N=C1NC(=O)c1ccc(OC)c(S(=O)(=O)N2CCOCC2)c1	-3.6	-2.5	-19.8	11.4	12.1	.	.
CC1c2cc3c(cc2CCN1C(=O)c1cccc(F)c1)OCCCO3 (configuration not stated)	-2.0	14.0	30.2	-30.0	27.5	.	.
Oc1c(Cl)cc(Cl)c2cccnc12	-26.3	64.2*	14.6	15.0	19.6	23.6	66.3*
Cc1nc2c(OCc3ccc(OC(F)F)cc3)cccn2c1N(C)C(=O)CCC1CCCC1	-6.9	65.1*	11.0	-0.5	0.4	.	54.2*
COc1ccc(CNCCS(=O)(=O)NCc2ccc(OC)cc2)cc1	18.6	-4.7	-8.3	15.9	-27.3	.	.
CC(=O)NC(CC(=O)NC1CCCc2ccccc21)c1ccccc1 (configuration not stated)	-0.9	12.3	-2.8	12.0	1.8	.	.
CCOC(=O)c1sc(NC(=O)CSc2nc3c(cc2C#N)CCCCC3)c(C#N)c1C	-7.8	-93.7	23.6	-89.3	33.5	13.8	.
COC(=O)c1cc(S(=O)(=O)NCCc2ccc(C)cc2)c[nH]1	6.9	1.3	10.0	19.3	0.7	.	.

Screening results (PubChem BioAssay)
